# From ChEMBL document CHEMBL2218924, “A broad activity screen in support of a chemogenomic map for kinase signalling research and drug discovery” (Biochem J, 2013)
# Legend:
# [1] = target: T1, Dual specificity tyrosine-phosphorylation-regulated kinase 2 (Homo sapiens) (UniProt Q92630); conditions: at 1 µM
# T1 sequence (whole entry): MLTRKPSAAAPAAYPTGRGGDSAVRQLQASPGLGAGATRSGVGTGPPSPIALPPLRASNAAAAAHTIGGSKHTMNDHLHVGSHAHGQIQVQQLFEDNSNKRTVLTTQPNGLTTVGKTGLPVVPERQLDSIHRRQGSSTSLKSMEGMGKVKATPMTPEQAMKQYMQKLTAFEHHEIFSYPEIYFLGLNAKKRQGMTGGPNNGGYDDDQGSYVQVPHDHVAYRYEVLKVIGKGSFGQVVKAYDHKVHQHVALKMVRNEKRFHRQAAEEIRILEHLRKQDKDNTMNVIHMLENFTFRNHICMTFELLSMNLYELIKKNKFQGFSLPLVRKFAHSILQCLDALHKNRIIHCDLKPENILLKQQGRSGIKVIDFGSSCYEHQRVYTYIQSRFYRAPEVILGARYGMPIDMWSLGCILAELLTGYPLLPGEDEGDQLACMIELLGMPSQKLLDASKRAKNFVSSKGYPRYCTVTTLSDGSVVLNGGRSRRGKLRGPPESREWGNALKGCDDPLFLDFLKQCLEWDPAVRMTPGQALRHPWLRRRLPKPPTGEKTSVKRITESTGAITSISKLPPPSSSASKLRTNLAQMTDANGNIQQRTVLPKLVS
# [2] = target: T1, Dual specificity tyrosine-phosphorylation-regulated kinase 2 (Homo sapiens); conditions: at 10 µM
# [3] = target: T2, Ephrin type-A receptor 1 (Homo sapiens) (UniProt P21709); conditions: at 1 µM
# T2 sequence (whole entry): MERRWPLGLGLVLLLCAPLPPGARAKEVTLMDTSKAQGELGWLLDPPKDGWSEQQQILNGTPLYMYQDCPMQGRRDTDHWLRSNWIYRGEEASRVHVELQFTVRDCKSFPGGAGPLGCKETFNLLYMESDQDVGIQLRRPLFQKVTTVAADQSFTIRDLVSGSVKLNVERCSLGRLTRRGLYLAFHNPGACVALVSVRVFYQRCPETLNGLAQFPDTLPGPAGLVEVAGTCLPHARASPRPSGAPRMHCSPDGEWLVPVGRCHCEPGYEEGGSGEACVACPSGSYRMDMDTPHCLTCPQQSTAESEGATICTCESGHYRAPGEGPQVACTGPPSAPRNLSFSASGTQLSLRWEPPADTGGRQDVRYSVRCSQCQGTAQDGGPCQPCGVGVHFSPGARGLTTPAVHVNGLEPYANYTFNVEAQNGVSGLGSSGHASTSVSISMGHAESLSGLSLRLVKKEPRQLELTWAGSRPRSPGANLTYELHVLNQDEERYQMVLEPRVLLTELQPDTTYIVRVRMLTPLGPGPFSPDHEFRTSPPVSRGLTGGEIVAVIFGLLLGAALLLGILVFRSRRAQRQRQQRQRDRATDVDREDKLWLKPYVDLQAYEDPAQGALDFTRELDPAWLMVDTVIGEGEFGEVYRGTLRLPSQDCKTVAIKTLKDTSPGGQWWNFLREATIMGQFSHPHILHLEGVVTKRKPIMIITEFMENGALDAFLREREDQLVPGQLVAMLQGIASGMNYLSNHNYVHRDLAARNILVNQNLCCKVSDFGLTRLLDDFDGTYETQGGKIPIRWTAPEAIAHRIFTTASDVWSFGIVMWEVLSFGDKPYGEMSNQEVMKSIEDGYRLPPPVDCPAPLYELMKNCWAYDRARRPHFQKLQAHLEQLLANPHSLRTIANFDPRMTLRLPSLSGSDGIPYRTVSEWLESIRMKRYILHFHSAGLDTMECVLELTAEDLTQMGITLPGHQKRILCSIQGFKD
# [4] = target: T2, Ephrin type-A receptor 1 (Homo sapiens); conditions: at 10 µM
# [5] = target: Ephrin type-A receptor 2 (Homo sapiens) (UniProt P29317); conditions: at 1 µM
# [6] = target: Ephrin type-A receptor 2 (Homo sapiens) (UniProt P29317); conditions: at 10 µM
# [7] = target: T3, Ephrin type-A receptor 3 (Homo sapiens) (UniProt P29320); conditions: at 1 µM
# T3 sequence (whole entry): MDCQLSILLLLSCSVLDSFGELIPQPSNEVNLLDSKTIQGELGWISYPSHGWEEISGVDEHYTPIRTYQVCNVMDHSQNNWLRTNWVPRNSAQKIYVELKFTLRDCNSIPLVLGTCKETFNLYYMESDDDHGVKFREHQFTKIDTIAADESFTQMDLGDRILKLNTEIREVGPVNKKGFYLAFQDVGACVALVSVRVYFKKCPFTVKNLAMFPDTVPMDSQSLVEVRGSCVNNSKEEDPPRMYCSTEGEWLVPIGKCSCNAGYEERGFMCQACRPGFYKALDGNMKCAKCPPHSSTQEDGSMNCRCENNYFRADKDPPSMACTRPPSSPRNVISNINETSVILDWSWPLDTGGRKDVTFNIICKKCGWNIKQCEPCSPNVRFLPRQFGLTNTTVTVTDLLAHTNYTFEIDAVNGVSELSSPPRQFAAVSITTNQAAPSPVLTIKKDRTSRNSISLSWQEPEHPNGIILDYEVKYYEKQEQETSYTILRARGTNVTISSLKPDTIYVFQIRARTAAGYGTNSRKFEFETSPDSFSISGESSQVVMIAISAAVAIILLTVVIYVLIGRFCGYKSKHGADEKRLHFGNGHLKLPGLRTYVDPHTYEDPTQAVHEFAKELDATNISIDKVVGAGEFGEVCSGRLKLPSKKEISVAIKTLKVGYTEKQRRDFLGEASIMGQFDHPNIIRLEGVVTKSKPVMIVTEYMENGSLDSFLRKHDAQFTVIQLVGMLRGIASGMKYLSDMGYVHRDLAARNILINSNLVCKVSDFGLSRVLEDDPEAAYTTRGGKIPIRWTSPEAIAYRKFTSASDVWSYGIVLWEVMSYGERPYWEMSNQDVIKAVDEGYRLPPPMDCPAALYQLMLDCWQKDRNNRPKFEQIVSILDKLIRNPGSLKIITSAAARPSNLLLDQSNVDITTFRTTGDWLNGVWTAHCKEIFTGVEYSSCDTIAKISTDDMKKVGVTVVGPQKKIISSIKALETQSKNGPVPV
# [8] = target: T3, Ephrin type-A receptor 3 (Homo sapiens); conditions: at 10 µM
# [9] = target: Ephrin type-A receptor 4 (Homo sapiens) (UniProt P54764); conditions: at 1 µM
# [10] = target: Ephrin type-A receptor 4 (Homo sapiens) (UniProt P54764); conditions: at 10 µM
# [11] = target: Ephrin type-A receptor 5 (Homo sapiens) (UniProt P54756); conditions: at 1 µM
# [12] = target: Ephrin type-A receptor 5 (Homo sapiens) (UniProt P54756); conditions: at 10 µM
# [13] = target: Ephrin type-A receptor 7 (Homo sapiens) (UniProt Q15375); conditions: at 1 µM
# [14] = target: Ephrin type-A receptor 7 (Homo sapiens) (UniProt Q15375); conditions: at 10 µM
# [15] = target: T4, Ephrin type-A receptor 8 (Homo sapiens) (UniProt P29322); conditions: at 1 µM
# T4 sequence (whole entry): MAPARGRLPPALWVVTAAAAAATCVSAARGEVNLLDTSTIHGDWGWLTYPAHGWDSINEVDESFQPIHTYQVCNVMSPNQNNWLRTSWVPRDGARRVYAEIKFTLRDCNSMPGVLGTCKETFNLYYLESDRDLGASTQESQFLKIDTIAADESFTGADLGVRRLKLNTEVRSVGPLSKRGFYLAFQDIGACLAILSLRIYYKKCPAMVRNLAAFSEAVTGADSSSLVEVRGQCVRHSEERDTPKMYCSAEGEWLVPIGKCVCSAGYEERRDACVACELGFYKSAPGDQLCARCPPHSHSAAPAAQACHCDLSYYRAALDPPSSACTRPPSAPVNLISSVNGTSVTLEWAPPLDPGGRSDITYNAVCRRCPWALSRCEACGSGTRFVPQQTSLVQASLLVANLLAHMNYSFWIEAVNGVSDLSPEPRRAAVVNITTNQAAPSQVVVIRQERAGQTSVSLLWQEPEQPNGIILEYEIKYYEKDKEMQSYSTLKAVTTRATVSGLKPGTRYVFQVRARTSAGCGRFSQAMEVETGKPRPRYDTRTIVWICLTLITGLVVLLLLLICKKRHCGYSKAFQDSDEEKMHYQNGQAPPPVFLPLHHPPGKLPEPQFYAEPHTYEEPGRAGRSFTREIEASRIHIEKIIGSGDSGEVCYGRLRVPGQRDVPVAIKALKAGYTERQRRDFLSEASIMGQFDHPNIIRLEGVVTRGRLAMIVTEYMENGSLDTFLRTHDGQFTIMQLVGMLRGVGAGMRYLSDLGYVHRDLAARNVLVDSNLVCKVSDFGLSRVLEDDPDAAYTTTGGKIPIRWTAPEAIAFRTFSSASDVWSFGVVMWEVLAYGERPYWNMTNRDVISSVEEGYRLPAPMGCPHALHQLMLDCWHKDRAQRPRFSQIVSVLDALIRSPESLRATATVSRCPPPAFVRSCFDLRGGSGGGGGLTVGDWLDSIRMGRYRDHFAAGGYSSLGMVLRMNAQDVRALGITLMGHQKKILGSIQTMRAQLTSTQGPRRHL
# [16] = target: T4, Ephrin type-A receptor 8 (Homo sapiens); conditions: at 10 µM
# [17] = target: T5, Ephrin type-B receptor 1 (Homo sapiens) (UniProt P54762); conditions: at 1 µM
# T5 sequence (whole entry): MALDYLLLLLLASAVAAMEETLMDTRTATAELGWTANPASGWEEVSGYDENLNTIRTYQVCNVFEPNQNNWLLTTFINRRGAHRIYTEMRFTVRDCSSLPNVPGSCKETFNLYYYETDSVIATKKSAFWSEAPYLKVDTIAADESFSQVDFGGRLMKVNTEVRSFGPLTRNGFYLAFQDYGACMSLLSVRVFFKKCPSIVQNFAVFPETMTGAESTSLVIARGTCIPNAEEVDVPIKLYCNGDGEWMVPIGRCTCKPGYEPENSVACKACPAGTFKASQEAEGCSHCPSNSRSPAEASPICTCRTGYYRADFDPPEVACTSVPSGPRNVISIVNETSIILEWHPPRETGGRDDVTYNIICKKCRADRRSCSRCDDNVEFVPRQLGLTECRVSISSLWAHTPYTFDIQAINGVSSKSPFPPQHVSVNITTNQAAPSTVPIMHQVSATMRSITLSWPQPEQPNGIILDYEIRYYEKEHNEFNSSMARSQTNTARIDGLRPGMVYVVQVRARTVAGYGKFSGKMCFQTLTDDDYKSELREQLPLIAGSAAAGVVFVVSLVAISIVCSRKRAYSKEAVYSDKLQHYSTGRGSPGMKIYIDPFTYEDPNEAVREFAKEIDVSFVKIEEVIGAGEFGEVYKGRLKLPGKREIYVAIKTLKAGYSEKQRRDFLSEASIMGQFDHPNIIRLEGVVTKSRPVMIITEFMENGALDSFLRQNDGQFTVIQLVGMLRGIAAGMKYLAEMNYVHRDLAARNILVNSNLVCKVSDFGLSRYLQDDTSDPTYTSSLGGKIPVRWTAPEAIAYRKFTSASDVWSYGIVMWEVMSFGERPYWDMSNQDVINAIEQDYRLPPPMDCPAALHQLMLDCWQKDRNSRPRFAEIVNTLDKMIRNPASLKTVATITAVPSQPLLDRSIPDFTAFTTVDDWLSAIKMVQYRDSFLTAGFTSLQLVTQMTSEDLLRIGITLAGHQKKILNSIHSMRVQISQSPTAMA
# [18] = target: T6, Serine/threonine-protein kinase 17A (Homo sapiens) (UniProt Q9UEE5); conditions: at 1 µM
# T6 sequence (whole entry): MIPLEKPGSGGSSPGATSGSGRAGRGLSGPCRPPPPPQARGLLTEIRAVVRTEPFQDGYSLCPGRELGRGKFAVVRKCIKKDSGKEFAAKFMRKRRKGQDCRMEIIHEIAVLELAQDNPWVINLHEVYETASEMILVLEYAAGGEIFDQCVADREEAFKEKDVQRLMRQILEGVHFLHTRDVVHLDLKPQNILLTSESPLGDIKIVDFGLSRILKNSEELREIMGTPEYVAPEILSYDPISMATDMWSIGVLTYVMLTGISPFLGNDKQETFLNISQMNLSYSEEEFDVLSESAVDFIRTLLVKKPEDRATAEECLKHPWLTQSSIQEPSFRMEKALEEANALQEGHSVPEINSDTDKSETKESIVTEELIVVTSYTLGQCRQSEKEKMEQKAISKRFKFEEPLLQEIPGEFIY
# [19] = target: T6, Serine/threonine-protein kinase 17A (Homo sapiens); conditions: at 10 µM
# [20] = target: Epidermal growth factor receptor (Homo sapiens) (UniProt P00533); conditions: at 10 µM
# Ephrin type-A receptor 7 (Homo sapiens), sequence (Q15375 28-998 limits assumed): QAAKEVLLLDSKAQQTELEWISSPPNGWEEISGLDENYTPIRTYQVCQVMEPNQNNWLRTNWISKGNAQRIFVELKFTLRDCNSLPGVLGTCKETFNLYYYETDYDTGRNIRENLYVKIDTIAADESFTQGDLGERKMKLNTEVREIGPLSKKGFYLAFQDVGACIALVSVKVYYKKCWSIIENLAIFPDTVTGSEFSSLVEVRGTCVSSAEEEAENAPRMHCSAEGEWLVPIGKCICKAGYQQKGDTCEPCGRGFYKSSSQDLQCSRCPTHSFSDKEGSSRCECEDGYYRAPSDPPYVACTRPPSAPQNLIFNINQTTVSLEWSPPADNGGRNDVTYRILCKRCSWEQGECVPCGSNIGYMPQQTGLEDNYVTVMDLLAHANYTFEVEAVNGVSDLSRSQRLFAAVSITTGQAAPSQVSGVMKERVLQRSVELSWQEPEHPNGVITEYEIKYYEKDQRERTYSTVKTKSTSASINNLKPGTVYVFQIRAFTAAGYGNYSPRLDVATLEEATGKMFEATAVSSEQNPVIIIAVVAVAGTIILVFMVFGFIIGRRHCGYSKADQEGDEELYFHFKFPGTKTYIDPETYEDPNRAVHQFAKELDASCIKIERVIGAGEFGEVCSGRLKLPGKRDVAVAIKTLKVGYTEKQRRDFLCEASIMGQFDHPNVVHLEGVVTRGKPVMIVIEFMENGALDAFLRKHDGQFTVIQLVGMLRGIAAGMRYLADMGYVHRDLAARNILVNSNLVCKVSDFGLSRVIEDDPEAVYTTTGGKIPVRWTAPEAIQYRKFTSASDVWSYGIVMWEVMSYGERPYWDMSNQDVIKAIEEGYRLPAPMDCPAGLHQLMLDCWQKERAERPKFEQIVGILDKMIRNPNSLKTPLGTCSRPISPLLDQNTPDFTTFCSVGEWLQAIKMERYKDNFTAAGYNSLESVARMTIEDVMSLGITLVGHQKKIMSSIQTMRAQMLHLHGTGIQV
# Ephrin type-A receptor 4 (Homo sapiens), sequence (P54764 whole entry): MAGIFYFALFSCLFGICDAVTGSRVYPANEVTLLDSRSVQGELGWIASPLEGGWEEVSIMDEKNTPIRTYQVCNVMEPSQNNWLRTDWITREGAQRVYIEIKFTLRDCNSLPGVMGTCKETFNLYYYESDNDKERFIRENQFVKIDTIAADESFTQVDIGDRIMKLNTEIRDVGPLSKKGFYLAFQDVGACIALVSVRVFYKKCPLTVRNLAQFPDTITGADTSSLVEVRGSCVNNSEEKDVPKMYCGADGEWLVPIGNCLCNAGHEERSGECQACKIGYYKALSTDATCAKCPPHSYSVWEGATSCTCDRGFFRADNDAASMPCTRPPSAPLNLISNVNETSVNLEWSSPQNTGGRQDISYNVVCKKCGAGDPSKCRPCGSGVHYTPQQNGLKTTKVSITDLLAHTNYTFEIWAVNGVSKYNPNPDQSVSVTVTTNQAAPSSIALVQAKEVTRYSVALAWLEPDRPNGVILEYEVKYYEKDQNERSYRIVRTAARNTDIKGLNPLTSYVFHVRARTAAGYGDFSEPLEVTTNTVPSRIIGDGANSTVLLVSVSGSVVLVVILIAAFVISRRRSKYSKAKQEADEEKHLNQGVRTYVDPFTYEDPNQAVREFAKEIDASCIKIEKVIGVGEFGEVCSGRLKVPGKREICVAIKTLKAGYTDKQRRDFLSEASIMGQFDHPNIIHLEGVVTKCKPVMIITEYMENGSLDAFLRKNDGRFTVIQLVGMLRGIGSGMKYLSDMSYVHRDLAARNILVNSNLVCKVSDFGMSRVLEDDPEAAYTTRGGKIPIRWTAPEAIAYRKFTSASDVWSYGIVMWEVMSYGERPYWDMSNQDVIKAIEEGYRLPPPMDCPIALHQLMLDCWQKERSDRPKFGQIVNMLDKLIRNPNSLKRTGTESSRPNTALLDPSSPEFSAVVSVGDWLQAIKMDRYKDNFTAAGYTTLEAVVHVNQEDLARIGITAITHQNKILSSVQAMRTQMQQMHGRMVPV
# Ephrin type-A receptor 5 (Homo sapiens), sequence (P54756 whole entry): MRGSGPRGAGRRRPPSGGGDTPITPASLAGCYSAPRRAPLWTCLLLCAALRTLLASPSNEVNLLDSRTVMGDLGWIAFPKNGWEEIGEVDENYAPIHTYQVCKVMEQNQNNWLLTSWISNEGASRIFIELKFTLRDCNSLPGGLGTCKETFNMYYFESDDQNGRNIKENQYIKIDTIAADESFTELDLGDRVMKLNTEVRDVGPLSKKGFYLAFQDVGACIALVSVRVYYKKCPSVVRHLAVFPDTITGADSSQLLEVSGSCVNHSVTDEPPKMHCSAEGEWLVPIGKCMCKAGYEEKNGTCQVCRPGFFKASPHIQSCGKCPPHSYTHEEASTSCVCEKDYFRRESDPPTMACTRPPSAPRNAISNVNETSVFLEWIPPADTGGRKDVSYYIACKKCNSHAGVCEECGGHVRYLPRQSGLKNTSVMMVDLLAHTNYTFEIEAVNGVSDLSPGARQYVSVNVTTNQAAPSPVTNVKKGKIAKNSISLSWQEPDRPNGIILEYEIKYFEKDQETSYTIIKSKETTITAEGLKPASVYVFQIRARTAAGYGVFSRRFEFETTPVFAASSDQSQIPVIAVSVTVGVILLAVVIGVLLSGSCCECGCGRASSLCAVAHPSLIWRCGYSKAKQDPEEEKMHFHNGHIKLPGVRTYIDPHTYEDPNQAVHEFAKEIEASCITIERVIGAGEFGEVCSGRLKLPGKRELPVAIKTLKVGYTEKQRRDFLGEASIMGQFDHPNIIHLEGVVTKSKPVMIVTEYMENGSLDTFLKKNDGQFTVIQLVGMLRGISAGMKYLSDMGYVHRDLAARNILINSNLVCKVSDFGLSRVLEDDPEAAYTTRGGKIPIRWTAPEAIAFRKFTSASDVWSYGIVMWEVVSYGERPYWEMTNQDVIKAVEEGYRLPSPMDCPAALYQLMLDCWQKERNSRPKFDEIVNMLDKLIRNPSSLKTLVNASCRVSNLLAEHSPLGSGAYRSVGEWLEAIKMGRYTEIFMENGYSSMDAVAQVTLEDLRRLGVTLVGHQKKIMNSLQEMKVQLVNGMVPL
# Ephrin type-A receptor 2 (Homo sapiens), sequence (P29317 whole entry): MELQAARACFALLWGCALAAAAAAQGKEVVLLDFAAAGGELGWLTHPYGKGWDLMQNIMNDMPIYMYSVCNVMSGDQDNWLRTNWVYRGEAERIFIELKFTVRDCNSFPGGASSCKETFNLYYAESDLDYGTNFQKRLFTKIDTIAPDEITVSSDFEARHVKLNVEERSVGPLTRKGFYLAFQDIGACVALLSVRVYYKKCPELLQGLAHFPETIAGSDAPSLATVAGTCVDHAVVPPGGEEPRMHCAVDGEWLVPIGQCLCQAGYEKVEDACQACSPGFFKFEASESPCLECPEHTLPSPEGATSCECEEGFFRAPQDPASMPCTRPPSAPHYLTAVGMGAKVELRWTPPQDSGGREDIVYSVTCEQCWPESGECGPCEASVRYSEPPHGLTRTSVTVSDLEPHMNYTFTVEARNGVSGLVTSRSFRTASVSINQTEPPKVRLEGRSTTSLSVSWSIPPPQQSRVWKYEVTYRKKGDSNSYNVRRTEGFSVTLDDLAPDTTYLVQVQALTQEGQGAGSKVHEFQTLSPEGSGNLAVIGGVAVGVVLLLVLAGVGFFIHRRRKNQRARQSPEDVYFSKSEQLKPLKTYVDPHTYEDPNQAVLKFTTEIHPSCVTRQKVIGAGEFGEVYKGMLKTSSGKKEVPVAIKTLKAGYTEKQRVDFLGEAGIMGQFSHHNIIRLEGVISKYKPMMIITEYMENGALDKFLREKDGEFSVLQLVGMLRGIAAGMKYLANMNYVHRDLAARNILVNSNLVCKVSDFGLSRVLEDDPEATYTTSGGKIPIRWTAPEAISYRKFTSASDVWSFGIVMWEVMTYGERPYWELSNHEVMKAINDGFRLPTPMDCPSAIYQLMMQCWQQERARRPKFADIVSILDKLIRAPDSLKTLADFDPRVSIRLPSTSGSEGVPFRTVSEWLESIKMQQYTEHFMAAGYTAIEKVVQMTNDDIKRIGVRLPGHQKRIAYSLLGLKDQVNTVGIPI
SMILES,residual activity [1] [%],residual activity [2] [%],residual activity [3] [%],residual activity [4] [%],residual activity [5] [%],residual activity [6] [%],residual activity [7] [%],residual activity [8] [%],residual activity [9] [%],residual activity [10] [%],residual activity [11] [%],residual activity [12] [%],residual activity [13] [%],residual activity [14] [%],residual activity [15] [%],residual activity [16] [%],residual activity [17] [%],residual activity [18] [%],residual activity [19] [%],residual activity [20] [%]
COc1cc(OC)c(/C=C2\C(=O)Nc3ccccc32)c(OC)c1,102,93,89,82,88,93,97,84,103,105,128,101,94,94,95,84,100,,,
COC(=O)[C@@]1(O)C[C@H]2O[C@]1(C)n1c3ccccc3c3c4c(c5c6ccccc6n2c5c31)C(=O)NC4,2,-4,3,0,44,8,42,5,83,43,66,13,32,4,78,40,39,0,1,
COc1ccc2c(c1)/C(=C/c1cnc[nH]1)C(=O)N2,77,16,,,,,,,,,,81,,,,,,,,97
CCn1cnc2c(Nc3cccc(Cl)c3)nc(N[C@@H]3CCCC[C@@H]3N)nc21,,85,15,3,66,24,61,9,98,49,70,15,78,23,89,31,32,90,83,95
